HGIII-sPLA2 inh = human group III sPLA2 inhibitors, primary screen, biochemical, QFRET, BODIPY PC-A2 liposome substrate | Group 3 secretory phospholipase A2 (Homo sapiens), Q9NZ20 | QFRET BODIPY PC-A2 liposome hydrolysis, fluorescence | inhibition, % at 12.2 µM | actives 0.56% (n = 370,000) | AID 743126, 2013;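 active means inhibition above mean plus 3 SD of compounds lying within the high and low control bounds, cut at about 19% in these data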
UBC9 SUMO inh = inhibitors of in vitro SUMOylation cascade, primary screen, biochemical, HTRF, uHTS; SUMO-conjugating enzyme UBC9 (Homo sapiens), P63279; HTRF SUMOylation assay, SAE1/SAE2 + UBC9; inhibition, % at 35 µM; actives 0.36% (n = 290,000); AID 2006, 2009; in the data active means inhibition above about 50%, passing the limit was not always enough
Target sequence (P63279 whole entry, looked up): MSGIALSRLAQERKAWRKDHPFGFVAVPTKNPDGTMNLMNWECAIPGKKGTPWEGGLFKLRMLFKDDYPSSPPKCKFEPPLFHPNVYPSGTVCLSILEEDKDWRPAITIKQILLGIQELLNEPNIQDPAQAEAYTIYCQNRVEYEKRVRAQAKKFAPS
UBC13 inh = UBC13 polyubiquitin chain formation inhibitors, primary screen, biochemical, TR-FRET, uHTS. inhibition, % at 20 µM. actives 0.47% (n = 330,000). Ubiquitin-conjugating enzyme E2 N (Homo sapiens), P61088; in the data active means inhibition above about 45%, passing the limit was not always enough
Target sequence (P61088 whole entry, looked up): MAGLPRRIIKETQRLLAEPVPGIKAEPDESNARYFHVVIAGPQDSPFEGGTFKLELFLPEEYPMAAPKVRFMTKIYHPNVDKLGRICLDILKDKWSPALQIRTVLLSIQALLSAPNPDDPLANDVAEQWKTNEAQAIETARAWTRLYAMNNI
GRIN3A LBD mod = binders of NR3A ligand-binding domain, primary screen, biophysical, differential scanning fluorimetry, uHTS | Glutamate receptor ionotropic, NMDA 3A (GRIN3A) ligand-binding domain | NR3A LBD differential scanning fluorimetry, Tm shift; 0% = protein alone, 100% = glycine-bound protein | actives 2.5% (n = 340,000) | Tm shift relative to glycine control, % at 25 µM;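 active means melting temperature shift of at least 10% of the positive control shift, at one fixed dose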
Large screens that a line does not name were inactive. The list is not random: actives were taken first. Their share in the collection is about 3.3%.

CNC(=O)c1c(N)sc2c1CCCCC2	none (no result: HGIII-sPLA2 inh, GRIN3A LBD mod)
O=C(NCc1ccco1)Nc1cccc([N+](=O)[O-])c1	GRIN3A LBD mod 19
CCOc1ccc(C(=O)CC(=O)C(=O)NCCc2ccc(OC)c(OC)c2)cc1	GRIN3A LBD mod 25
CCC(C)n1c(SCc2ccccc2)nc2ccsc2c1=O (configuration not stated)	GRIN3A LBD mod 11
OC(COCC(F)(F)C(F)(F)C(F)(F)C(F)F)Cn1c2ccccc2c2ccccc21 (configuration not stated)	GRIN3A LBD mod 29
COC(=O)[C@H](Cc1ccccc1)NC(=O)[C@H]1O[C@@H](n2cnc3c(=O)[nH]c(N)nc32)[C@H](O)[C@@H]1O	none (no result: UBC9 SUMO inh, UBC13 inh, GRIN3A LBD mod)
CCOC(=O)c1cnn(CCOC(=O)c2ccccc2)c1NC(=O)c1ccccc1	none
CCOc1ccc2nc(NC(=S)N(C)C)sc2c1	GRIN3A LBD mod 30
CCCCC(=O)NC(c1ccc(OC)cc1)c1ccc2cccnc2c1O (configuration not stated)	none (no result: UBC9 SUMO inh, UBC13 inh, GRIN3A LBD mod)
CC(=O)c1cccc(NC(=O)Nc2ccc3c(c2)OCO3)c1	GRIN3A LBD mod 13
O=C(N/N=C\c1c[nH]c2ccccc12)c1ccc(O)cc1	GRIN3A LBD mod 41.5
O=c1oc2cc(O)ccc2cc1-c1nc2c(s1)CCc1ccccc1-2	GRIN3A LBD mod 565 (no result: UBC13 inh)
COc1cc2c(cc1OC)-c1cc(Nc3cccc(F)c3)nc(=O)n1CC2	none
CC(C)NC(=O)c1ccc2c(=O)n(Cc3ccco3)c(=S)[nH]c2c1	none
CCn1c(COc2ccccc2)nnc1SCC(=O)Nc1ccc(S(=O)(=O)Nc2cc(C)nc(C)n2)cc1	none (no result: UBC9 SUMO inh, UBC13 inh, GRIN3A LBD mod)
O=C1NC(=S)S/C1=C\c1cc(Cl)cc(Cl)c1O	GRIN3A LBD mod 17 (no result: UBC9 SUMO inh, UBC13 inh)
COc1ccc(CN(CCN2CCOCC2)C(=O)c2cc(F)cc(F)c2)cc1OC	none (no result: UBC9 SUMO inh, UBC13 inh, GRIN3A LBD mod)
Oc1ccccc1/C=N/Nc1cccc2cccnc12	GRIN3A LBD mod 10
Cc1ccc(/C=N/n2c(-c3ccc(Cl)cc3)n[nH]c2=S)s1	GRIN3A LBD mod 21
CCOC(=O)CC(=O)CSc1nc(N)c(C#N)c(-c2ccc(Cl)cc2)c1C#N	GRIN3A LBD mod 15.6
Cc1nnc(N/N=C/c2c[nH]c3ccccc23)[nH]c1=O	GRIN3A LBD mod 25.0
CCOC(=O)c1ccc(NC(=O)Nc2ccc(F)cc2)cc1	GRIN3A LBD mod 35
CCCCCCCCN1C(=O)[C@@H](CC(=O)NCC23CC4CC(CC(C4)C2)C3)C[C@@]2(C(=O)OC)C1=C[C@H](C(C)C)O[C@@H]2C1CC1	none (no result: UBC9 SUMO inh, UBC13 inh, GRIN3A LBD mod)
O=C(Nc1ccc2c(c1)OCO2)OC1CCC12CCC(c1ccccc1)CC2 (configuration not stated)	none (no result: UBC9 SUMO inh, UBC13 inh, GRIN3A LBD mod)
Cc1ccc2oc(C(=O)NCc3ccc(S(N)(=O)=O)cc3)cc(=O)c2c1	none
CCOC(=O)CC(=O)CSc1nc2c(c(C)c1C#N)CCC2	GRIN3A LBD mod 19.9
Cc1cccc(C(=O)NNC(=O)C2CCN(C(=O)OC(C)(C)C)CC2)c1	none
O=[N+]([O-])c1ccc(N/N=C/c2ccc(O)c(O)c2O)c(S(=O)(=O)N2CCOCC2)c1	GRIN3A LBD mod 23
O=C(N/N=C/c1ccc([N+](=O)[O-])cc1)c1cc2ccccc2o1	none
CCOC(=O)N/N=C/c1c[nH]c2ccccc12	none
COc1ccc(C(=O)NNC(=S)NC(=O)c2ccc(Cl)cc2)cc1	none (no result: UBC9 SUMO inh)
CC(=O)c1cc(-c2cccc([N+](=O)[O-])c2)c(=O)n2c1CCC2	none (no result: UBC9 SUMO inh, UBC13 inh, GRIN3A LBD mod)
CCCCC(=O)N[C@H]1CC[C@@]23CCCN2C(=O)CCC[C@H]3[C@H]1CCC	none (no result: UBC9 SUMO inh, UBC13 inh, GRIN3A LBD mod)
C#CCOCCOCCOCCNc1nc(N2CCN(C(=O)CCCCCCCCCCNC(=O)[C@@H](CCSC)n3cc(CCO)nn3)CC2)nc(N2CCN(C(=O)CCCCCCCCCCNC(=O)[C@@H]([C@H](C)O)n3cc(C)nn3)CC2)n1	none (no result: UBC9 SUMO inh)
CN(C)S(=O)(=O)c1ccc(NC(=O)c2cc3ccccc3o2)cc1	GRIN3A LBD mod 31
COc1cccc(Oc2cn[nH]c2-c2ccc(OCC(=O)NN)cc2O)c1	none
CC(=O)Nc1cccc(NC(=O)c2ccc3[nH]c(C)c(C)c3c2)c1	GRIN3A LBD mod 28
COc1ccccc1CNC(=O)C[C@H]1CC[C@H]2[C@H](COc3ccc(NS(=O)(=O)c4ccc(C)cc4)cc3C(=O)N2C)O1	none (no result: UBC9 SUMO inh, UBC13 inh, GRIN3A LBD mod)
COc1ccc(NC(=O)c2cc3ccc(O)cc3o/c2=N\O)cc1	GRIN3A LBD mod 35.8
Nc1n[nH]c(N)c1N=Nc1cccc(F)c1	none
CC(C)(C)c1ccc(C(=O)NNC(=S)NC(=O)c2cccnc2)cc1	none
O=C1NC(=Nc2ccc(O)cc2)S/C1=C/c1ccco1	GRIN3A LBD mod 12.7
O=C(CNC(c1ccccc1)c1ccccc1)Nc1ccccc1-c1ccccc1	GRIN3A LBD mod 17
CCCc1cc(C(=O)Nc2cccc(C(C)=O)c2)no1	none
CCOc1ccc2nc(NC(=O)CSc3ccccc3)sc2c1	GRIN3A LBD mod 30
COc1cccc(/C=N/Nc2cc(Cl)nc(C)n2)c1O	none
Nc1ccc(-c2nc3ccc(N)cc3s2)cc1	UBC9 SUMO inh inconclusive
COCCNC(=S)N(CCc1c(C)[nH]c2ccc(F)cc12)Cc1cccnc1	GRIN3A LBD mod 13.2
O=C(NC1(O)C(=O)c2ccccc2C1=O)c1ccccc1	UBC9 SUMO inh 84
NC(=O)c1ccccc1NCC(=O)c1ccc(F)cc1	HGIII-sPLA2 inh 21 (no result: GRIN3A LBD mod)
CCOC(=O)c1nn(-c2ccccc2)c2nnc(Cc3ccc(Cl)cc3)c(=O)n12	none
O=C(NC1(O)C(=O)c2ccccc2C1=O)c1c(Cl)cccc1Cl	UBC9 SUMO inh 95
COC(=O)c1cccc(Nc2cc(C)nc(-c3ccccc3O)n2)c1	UBC13 inh inconclusive, GRIN3A LBD mod 17
CC(NC(=O)c1ccc(NS(C)(=O)=O)cc1)c1ccccc1 (configuration not stated)	none
CC(C)S(=O)(=O)c1csc(NC(=O)Nc2cccc([N+](=O)[O-])c2)c1Cl	GRIN3A LBD mod 29
C=C(C)COc1ccc(-c2[nH]ncc2-c2ccccc2OC)c(O)c1	none
O=C(Nc1ccc(Nc2ccccc2)cc1)c1ccc(Br)o1	GRIN3A LBD mod 21
CCOC(=O)c1c(C)n(C)c2cc(Br)c(C(=O)OC)cc12	none
CS(=O)(=O)c1cnc2c(-c3ccc(F)cc3)cnn2c1N	GRIN3A LBD mod 37
O=C(Nc1cccc(Br)c1)c1ccc2c(c1)SC1=NS(=O)(=O)CCN12	GRIN3A LBD mod 18 (no result: UBC9 SUMO inh)
COc1cc(C)ccc1NC(=O)Cc1csc(NC(=O)Nc2ccccc2OC)n1	none (no result: UBC9 SUMO inh)
O=C(COc1ccc(S(=O)(=O)N2CCOCC2)cc1)Nc1cccc([N+](=O)[O-])c1	GRIN3A LBD mod 18.8
O=C(Nc1cccc(Cl)c1)Nc1ccc2c(c1)OCO2	GRIN3A LBD mod 33
COc1ccc(N2CCN(C(=O)c3ccc4[nH]c(C)c(C)c4c3)CC2)cc1	none

From PubChem
